Screens as filed in PubChem.
D1 PAM – human D1 dopamine receptor positive modulation; potentiation, % at 10 µM; 360,000 tested, 0.036% active; HEK293 TREx D1 cells, calcium flux, dopamine EC20 potentiation; in the data active = potentiation above about 30%; note: 0% is about no effect
Target sequence (P21728 whole entry, looked up): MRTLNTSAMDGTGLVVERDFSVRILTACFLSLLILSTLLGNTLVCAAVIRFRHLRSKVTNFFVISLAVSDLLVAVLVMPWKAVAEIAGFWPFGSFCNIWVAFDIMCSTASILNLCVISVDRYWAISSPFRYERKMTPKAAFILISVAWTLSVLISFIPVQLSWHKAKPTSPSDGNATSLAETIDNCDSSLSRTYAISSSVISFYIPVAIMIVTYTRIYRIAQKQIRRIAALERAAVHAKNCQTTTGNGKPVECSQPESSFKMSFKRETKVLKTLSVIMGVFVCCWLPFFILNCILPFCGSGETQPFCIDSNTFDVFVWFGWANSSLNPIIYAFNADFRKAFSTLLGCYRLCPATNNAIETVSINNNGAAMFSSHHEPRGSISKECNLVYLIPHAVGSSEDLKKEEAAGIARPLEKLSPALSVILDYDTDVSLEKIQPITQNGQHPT
D1 ag – human D1 receptor agonism; P21728; HEK293 T-REx D1 cells, calcium flux, agonist mode; activation, % at 2 µM; 360,000 tested, 1% active; note: 0% is about no effect
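Tetracycline-induced HEK293 TREx D1 cells, force-coupled to calcium signalling, were dye-loaded with a no-wash calcium kit. Compound was pin-added after a 10 s baseline. Fluorescence was read kinetically at 1 cycle/s for 180 s, with calcium rises flagged as agonism.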
TRHR enhancer – allosteric enhancers of human TRH receptor | TRHR cells, fluo-8 calcium fluorescence, EC20 TRH enhancement | enhancement, % at 2 µM | 360,000 tested, 0.66% active | AID 493056; in the data active = enhancement above about 30%; note: 0% is about no effect
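TRHR-expressing cells loaded with fluo-8 calcium dye were read kinetically (ex 480/em 530) during compound addition, then stimulated with an EC20 of TRH (10 nM final). Enhancement of the Gq-mediated intracellular calcium response was scored.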
TRHR ag – activates the human TRH receptor | TRHR cells, calcium flux fluo-8, FDSS agonist mode | activation, % at 2 µM | 360,000 tested, 0.18% active | P34981; note: 0% is about no effect
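Steps: seed TRHR cells overnight; add fluo-8 no-wash Ca dye, RT 30 min–1.5 h; record 10 s baseline; pin-transfer compounds; monitor fluorescence 1 cycle/s for the agonist window. Calcium increases flag candidate agonists.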
D1 antagonist – antagonists of human D1 dopamine receptor | 360,000 tested, 3.2% active | activity change, negative = inhibition, % at 10 µM | HEK293 TREx D1 cells, calcium flux, dopamine EC80; active compounds read low | P21728 | AID 504652; in the data active = activity change below about -30%; note: % is set by controls: 0 for no effect and ±100 for the full control effect
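Kinetic fluorescence of a calcium dye serves as the read-out. D1-expressing Hek293 Trex cells, induced overnight at 30 C, are exposed to compound for 180 s before an EC80 dopamine addition, then read 180 s further.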
Numbers without * were called inactive; . = no result given. This is a sample that favours compounds with a hit; in the whole collection about 4.7% have one here. Cut-off read from the data, not from the text of the source, unless noted: active = activation above about 30%; inactive = the rest.

SMILES	D1 PAM	D1 ag	TRHR enhancer	TRHR ag	D1 antagonist
COc1ccc(S(=O)(=O)n2nc(-n3c(C)ccc3C)c3c(F)cccc32)cc1OC	-11	9	1	-1	-34*
CC(=O)c1ccc(C(=O)Nc2nnc(-c3ccc(Cl)cc3)o2)cc1	-9	0	2	-1	-32*
COc1ccc(CCNC(=S)Nc2ccccc2)cc1	-14	7	0	-2	-36*
Cc1cc(=O)[nH]c2nnc(SCc3cccc(C(F)(F)F)c3)n12	5	-2	-1	0	.
CCCc1cc(C(=O)OC)c(NC(=O)CCCC(=O)O)s1	3	2	36*	0	-1
CCC(CC)C(=O)Nc1nnc(S(=O)(=O)N2CCCCCC2)s1	5	7	-8	2	0
Cc1nc(-c2cccc(NC(=O)COc3ccc(Cl)cc3)c2)cs1	-17	14	-3	0	-44*
CCOc1ccccc1CNC(=O)c1ccc(N2Cc3ccccc3Oc3ncccc32)s1	-5	2	2	0	37
CNCc1ccccc1Sc1cccc2ccccc12	-10	59*	4	1	-19
CCC1SC(CC)C(=O)N(CC(=O)NCc2ccc(F)cc2)C1=O (stereo not drawn)	2	6	-2	0	0
Cc1cc(C)cc(-n2ccn(CC(=O)Nc3ccccc3C(F)(F)F)c(=O)c2=O)c1	-4	10	-7	0	-14
O=C(Nc1ccc(Cl)c(Cl)c1)c1cccc(S(=O)(=O)NCc2cccnc2)c1	-4	9	-5	0	-31*
COc1ccc(NC(=O)C(=O)c2cc(C)n(-c3ccc(C)cc3)c2C)cc1Cl	-2	4	-2	0	-53*
COc1cccc(NC(=O)c2sc3nc(C)c(C(=O)Nc4ccc(C)cc4C)c(-c4ccc(Br)cc4)c3c2N)c1	3	5	-2	0	-2
CCOC(=O)c1c(C)[nH]c(C(C)=O)c1C	5	1	4	1	-23
Cc1cccc(/C=C2\Sc3ccc(C(=O)N4CCOCC4)cc3N(C)C2=O)c1	5	5	0	0	-9
O=C1c2ccccc2-c2onc3ccc(NCc4ccco4)c1c23	-8	122*	7	63*	-2
CC(C)S(=O)(=O)c1csc(NC(=O)Nc2cccc([N+](=O)[O-])c2)c1Cl	-9	20	-9	0	-33*
O=C(COC(=O)c1n[nH]c2ccccc12)NCCc1ccc(Cl)cc1	.	20	3	-1	-30*
COCC(=O)NCc1nc2cccnc2n1Cc1ccc(F)cc1	-4	0	0	0	4
Cc1ccsc1/C=N/NC(=O)CO	5	4	2	0	7
Cc1cccc(NC(=O)CSc2nc3ccc(NC(=O)COc4ccc(Cl)cc4)cc3s2)c1	-1	11	4	2	-32*
Cc1c(C(=O)N2CCN(c3ccc([N+](=O)[O-])cc3)CC2)sc2ncn(CC(=O)N3CCOCC3)c(=O)c12	.	54*	11	-2	9
Nc1ccn(CC(=O)N[C@H](CO)Cc2c[nH]c3ccccc23)c(=O)n1	-4	1	-1	0	-34*
COc1ccc(SCCN2CC[C@@H](O)CCC2=O)cc1	-4	-3	1	0	-58*
SMILES	D1 PAM	D1 ag	TRHR enhancer	TRHR ag	D1 antagonist
Cc1ccc(C)c(Cn2c(=O)n(Cc3ccc4c(c3)OCO4)c(=O)c3oc4ccccc4c32)c1	1	0	-1	0	12
COC(=O)c1ccc(NC(=O)N2CCc3c([nH]c4ccccc34)C2c2ccc(C)cc2)cc1 (stereo not drawn)	-4	17	2	-2	-21
CCOc1ccc(CN2CCN(Cc3cnc(-c4ccccc4)s3)CC2CCO)cc1 (stereo not drawn)	-3	61*	1	-1	-10
CCC(C)NC(=O)Cn1c(=O)ccc2cc(S(=O)(=O)N3CCCC3)ccc21 (stereo not drawn)	-3	3	0	1	23
CCCN(C(=O)CSc1nc2ccccc2n1CC)C1CCS(=O)(=O)C1 (stereo not drawn)	-4	8	-6	2	-30*
CC(=O)N1CCN(c2ccc(NC(=O)c3ccc4c(c3)OCCO4)cc2)CC1	0	0	-1	0	-27
CCc1ccccc1NS(=O)(=O)c1ccc2[nH]cc(C(=O)N(CC(C)C)CC(C)C)c(=O)c2c1	0	0	6	0	-54*
CC1Sc2ccc(S(=O)(=O)N3CCC(C(=O)Nc4cccc(Cl)c4)CC3)cc2NC1=O (stereo not drawn)	-3	7	-6	1	-23
CC(=O)Nc1ccc(NC(=O)C2CCCN2S(=O)(=O)c2cccc3nsnc23)cc1 (stereo not drawn)	-1	-1	10	0	5
Cc1nn2c(-c3cccc(NC(=O)c4ccc(Cl)cc4)c3)nnc2c2ccccc12	-3	0	42*	-1	4
CCN(c1cccc(C)c1)S(=O)(=O)c1cc(Br)cc2c1N(C(C)=O)C(C)C2 (stereo not drawn)	2	1	4	0	-2
CCOC(=O)c1c(C)[nH]c(C(=O)OCC(=O)Nc2ccccc2)c1C	-12	26	6	0	-73*
CS(=O)(=O)Nc1ccc(-c2cc(/C=C3\SC(N)=NC3=O)c[nH]c2=O)cc1	4	2	14	1	13
COC(=O)CCC(=O)Nc1sc(C)c(C)c1C(N)=O	-6	-1	3	0	-41*
CCOC(=O)C1CCCN(c2c(N3CCN(c4ccccn4)CC3)c(=O)c2=O)C1 (stereo not drawn)	-12	1	3	0	-52*
COc1ccc(OCC(=O)Nc2ccc(S(=O)(=O)N3CCOCC3)cc2)cc1	0	3	2	0	-18
O=C(NN1C(=O)/C(=C/c2ccc(O)cc2)SC1=S)c1ccccc1O	-2	67*	8	-2	-27
CC(C)N(Cc1ccccc1)S(=O)(=O)c1ccc(Cl)nc1	-8	0	-7	0	-41*
COc1cc2c(C(=O)NCc3ccc4c(c3)OCO4)cn(C)c(=O)c2cc1OC	-4	0	7	1	-31*
O=C(Cn1ncc2c3ccccc3n(Cc3ccc(Cl)cc3)c2c1=O)NCc1ccccn1	-2	3	14	-1	3
Cn1c(=O)c2c(-c3ccccc3)n3c(c2n(C)c1=O)C(c1cccc([N+](=O)[O-])c1)Nc1ccccc1-3 (stereo not drawn)	-3	3	-2	1	-9
Cc1ccc(C2C=C(c3ccccc3OC(F)F)Nc3ncnn32)cc1 (stereo not drawn)	8	2	-5	0	10
Cc1ccc(C(=O)N2CCCCC2C(=O)O)o1 (stereo not drawn)	-1	1	-3	0	5
O=C(NCCCN1CCN(c2cccc(Cl)c2)CC1)C1CCC(=O)N1Cc1ccccc1Cl (stereo not drawn)	-10	11	-4	0	-38*
CCOc1ccccc1CNC(=O)Cn1nc(N2CCN(c3ccccc3)CC2)ccc1=O	0	2	-5	0	-14
Cc1ccc(CCNC(=O)c2ccc(CSCc3ccc(C)cc3)o2)cc1	-2	31*	-3	3	-5
c1ccc(-c2nc(N3CCOCC3)c3ccccc3n2)nc1	-6	1	-1	0	-34*
O=S(=O)(c1ccc2c(c1)OCCO2)N1CCN(S(=O)(=O)c2ccccc2OC(F)(F)F)CC1	-3	7	1	1	-25
